The target in assay [1] is Cytochrome P450 3A4 (Homo sapiens) (UniProt P08684). Kind of assay: qHTS Assay for Activators of Cytochrome P450 3A4 (AID 885). Further: nearly all actives have a fitted effect of over 65% in size. Further: potency means the concentration at half of the fitted maximal effect. The essentials: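 Using 20nM recombinant human CYP3A4 in potassium phosphate (200mM), substrate Luciferin-PPXE at 25uM, luminescent luciferin detection followed a 60-min RT NADPH reaction; data scaled to 57 uM ketoconazole.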
Sequence of Cytochrome P450 3A4 (Homo sapiens) (P08684 whole entry, looked up): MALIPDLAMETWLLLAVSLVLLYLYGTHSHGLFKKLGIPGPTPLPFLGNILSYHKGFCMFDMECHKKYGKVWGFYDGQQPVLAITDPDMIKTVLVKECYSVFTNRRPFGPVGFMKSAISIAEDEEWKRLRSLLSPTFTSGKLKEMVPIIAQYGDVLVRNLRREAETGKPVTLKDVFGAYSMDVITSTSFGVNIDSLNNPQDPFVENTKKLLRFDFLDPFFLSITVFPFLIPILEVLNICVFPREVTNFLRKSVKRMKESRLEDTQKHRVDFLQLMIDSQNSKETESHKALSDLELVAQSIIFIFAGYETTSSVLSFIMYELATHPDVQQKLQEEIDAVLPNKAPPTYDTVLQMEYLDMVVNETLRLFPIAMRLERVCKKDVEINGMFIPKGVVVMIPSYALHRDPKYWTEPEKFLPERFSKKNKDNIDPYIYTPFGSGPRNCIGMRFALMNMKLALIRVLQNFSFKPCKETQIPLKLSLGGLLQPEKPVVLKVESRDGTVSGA
A short description of assay [2]: Confirmation and Secondary Assay for Modulators of Hemoglobin Beta Chain Splicing at IVS2 654 locus (AID 910).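 Further: HeLa cells stably carrying EGFP split by mutant beta-globin IVS2-654 intron; % of control where 0% means no effect.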 The method, boiled down:
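HeLa cells stably expressing EGFP interrupted by β-globin IVS2-654 intron, seeded overnight in Opti-MEM/2% FCS, then treated 2 days at 37 °C. Restored splicing read as total peak GFP intensity per well by laser scanning cytometry (488 nm excitation, 500–520 nm emission); 500 nM antisense PNA as control.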

The nature of assay [3]: Confirmation and Secondary Assay for Modulators of Hemoglobin Beta Chain Splicing at IVS2 705 locus (AID 930).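 Further: HeLa cells stably expressing the EGFP-705 splicing reporter; GFP fluorescence per well restored by corrected splicing of the IVS2-705 intron in EGFP; % of control where 0% means no effect.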 The method, boiled down:
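Stable HeLa line with EGFP disrupted by mutant beta-globin intron 2 (705). Overnight attachment, then 2 days of compound at 37C, 5% CO2. Signal: peak GFP intensity summed over objects 5-250 µm.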

Assay [4] is described as follows: qHTS Assay for Lipid Storage Modulators (AID 1519; calls by dose curve). The settings on record: Drosophila S3 cells, BODIPY lipid droplet/cell ratio, laser cytometry, cells loaded with oleic acid; for activity change, negative = inhibition: at 57.5 µM (top of the series). The method, boiled down: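 Cells seeded at 5,000 per well were treated with compounds over a concentration series and loaded with oleic acid (400 uM, as added). Lipid droplet fluorescence (488 nm excitation, 500-530 nm channel) was read by laser-scanning cytometry and normalized to 20 uM Triacsin C.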

Assay [5] addresses Ubiquitin carboxyl-terminal hydrolase 1 (Homo sapiens) (UniProt O94782). Kind of assay: Inhibitors of USP1/UAF1: Pilot qHTS (AID 504865). Further: nearly all actives have a fitted effect of over 35% in size. Further: potency means the concentration at half of the fitted maximal effect. The method, boiled down:
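USP1/UAF1 complex at 1 nM preincubated 15 min at room temperature with compound, then Ub-Rho substrate added at 150 nM final. Fluorescence (480/540 nm) read kinetically in 50 mM HEPES pH 7.8, 0.5 mM EDTA, 1 mM TCEP, 0.1 mg/ml BSA, 0.01% Tween-20.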

Assay [6] concerns the target Rap guanine nucleotide exchange factor 3 (Homo sapiens) (UniProt O95398). Kind of assay: Confirmatory qHTS for antagonist of cAMP-regulated guanine nucleotide exchange factor 3 (EPAC1) (AID 1645880). Further: nearly all actives have a fitted effect of over 55% in size. Further: potency means the concentration at half of the fitted maximal effect.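 On activity, negative = inhibition: plate controls were DMSO only for no effect and full effect of the ATA control for full effect.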 The essentials:
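Released BODIPY-GDP fluoresces less than Rap1-bound BODIPY-GDP; the signal is followed at 480/540 nm at 5-min intervals over 30 min, after 5 min at room temperature. Reactions contain 100 nM EPAC1, 250 nM RAP1B-BODIPY-GDP and 50 uM GDP; results are normalized to ATA and DMSO.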

Assay [7] shares this target. Description: Confirmatory qHTS for agonist of cAMP-regulated guanine nucleotide exchange factor 3 (EPAC1) (AID 1645881).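 Further: EPAC1 catalysed release of BODIPY-GDP from Rap1B seen as fluorescence loss; 100% = effect of cAMP agonist control; nearly all actives have a fitted effect of over 75% in size.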
The target of assay [8] is Rap guanine nucleotide exchange factor 4 (Homo sapiens) (UniProt Q8WZA2). Description: Confirmatory qHTS for agonist of cAMP-regulated guanine nucleotide exchange factor 4 (EPAC2) (AID 1645884).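 Further: nucleotide exchange releases bodipy-GDP from Rap1 and this lowers its fluorescence; on the % scale 0 is the no-effect control and ±100 the full control effect; nearly all actives have a fitted effect of over 65% in size.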
Sequence of Rap guanine nucleotide exchange factor 4 (Homo sapiens) (Q8WZA2 whole entry, looked up): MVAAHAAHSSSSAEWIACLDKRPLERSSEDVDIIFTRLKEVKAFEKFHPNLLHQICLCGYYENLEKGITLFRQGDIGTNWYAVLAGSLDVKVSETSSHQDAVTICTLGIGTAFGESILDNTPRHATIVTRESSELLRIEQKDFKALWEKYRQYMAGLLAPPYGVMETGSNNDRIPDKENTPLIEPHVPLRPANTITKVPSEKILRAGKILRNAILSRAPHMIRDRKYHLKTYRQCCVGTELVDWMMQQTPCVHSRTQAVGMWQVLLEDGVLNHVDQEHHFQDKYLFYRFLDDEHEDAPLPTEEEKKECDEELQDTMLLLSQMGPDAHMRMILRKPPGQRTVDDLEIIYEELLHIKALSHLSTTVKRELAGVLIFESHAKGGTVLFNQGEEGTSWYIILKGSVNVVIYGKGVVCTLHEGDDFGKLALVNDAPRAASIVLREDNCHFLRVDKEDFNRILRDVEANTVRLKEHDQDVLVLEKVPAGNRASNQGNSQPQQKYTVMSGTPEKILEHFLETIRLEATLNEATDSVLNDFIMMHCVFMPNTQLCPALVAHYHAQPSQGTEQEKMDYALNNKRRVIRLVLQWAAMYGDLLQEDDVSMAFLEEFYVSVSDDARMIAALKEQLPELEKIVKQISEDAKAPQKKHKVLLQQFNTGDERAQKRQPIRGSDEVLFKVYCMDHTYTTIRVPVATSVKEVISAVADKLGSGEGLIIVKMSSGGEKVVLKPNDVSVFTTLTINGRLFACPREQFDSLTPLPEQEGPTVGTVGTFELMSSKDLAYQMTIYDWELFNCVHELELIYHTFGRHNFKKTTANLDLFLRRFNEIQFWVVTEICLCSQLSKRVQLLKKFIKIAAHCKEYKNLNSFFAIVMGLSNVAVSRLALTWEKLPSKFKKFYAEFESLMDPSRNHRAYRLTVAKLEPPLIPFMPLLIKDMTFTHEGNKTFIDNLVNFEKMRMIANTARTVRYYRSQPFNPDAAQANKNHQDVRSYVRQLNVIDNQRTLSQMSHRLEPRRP
The target is the same in assay [9]. Kind of assay: Confirmatory qHTS for antagonist of cAMP-regulated guanine nucleotide exchange factor 4 (EPAC2) (AID 1645885). Further: nearly all actives have a fitted effect of over 25% in size. Further: potency means the concentration at half of the fitted maximal effect.
Assay [10] concerns the target Cytochrome P450 3A4 (Homo sapiens) (UniProt P08684). Kind of assay: qHTS Assay for Inhibitors and Substrates of Cytochrome P450 3A4 (AID 884). Further: nearly all actives have a fitted effect of over 50% in size. Further: potency means the concentration at half of the fitted maximal effect. The method, boiled down:
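Luminescent readout of luciferin produced by CYP3A4 (20 nM) dealkylation of Luciferin-PPXE, 25 uM (its KM). NADPH-driven reaction ran 60 min at RT after 10 min compound preincubation; data scaled to 57 uM ketoconazole as 100% inhibition.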

The target of assay [11] is Lysosomal acid glucosylceramidase (Homo sapiens) (UniProt P04062). Description: Glucocerebrosidase-p2 (AID 348; in the data active means potency below about 10 µM; further: potency means the concentration at half of the fitted maximal effect). Conditions: purified GBA, blue fluorogenic substrate, 40 min. The method, boiled down: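 Normal human glucocerebrosidase (0.2 nM) with blue fluorogenic substrate (80 uM final) in citrate/phosphate pH 5.9 with 10mM sodium taurocholate, 0.01% tween-20; 40 min RT, NaOH/glycine stop; fluorescence Ex 365/Em 440; AC50 from a titration from 0.6 nM upwards.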
Sequence of Lysosomal acid glucosylceramidase (Homo sapiens) (P04062 whole entry, looked up): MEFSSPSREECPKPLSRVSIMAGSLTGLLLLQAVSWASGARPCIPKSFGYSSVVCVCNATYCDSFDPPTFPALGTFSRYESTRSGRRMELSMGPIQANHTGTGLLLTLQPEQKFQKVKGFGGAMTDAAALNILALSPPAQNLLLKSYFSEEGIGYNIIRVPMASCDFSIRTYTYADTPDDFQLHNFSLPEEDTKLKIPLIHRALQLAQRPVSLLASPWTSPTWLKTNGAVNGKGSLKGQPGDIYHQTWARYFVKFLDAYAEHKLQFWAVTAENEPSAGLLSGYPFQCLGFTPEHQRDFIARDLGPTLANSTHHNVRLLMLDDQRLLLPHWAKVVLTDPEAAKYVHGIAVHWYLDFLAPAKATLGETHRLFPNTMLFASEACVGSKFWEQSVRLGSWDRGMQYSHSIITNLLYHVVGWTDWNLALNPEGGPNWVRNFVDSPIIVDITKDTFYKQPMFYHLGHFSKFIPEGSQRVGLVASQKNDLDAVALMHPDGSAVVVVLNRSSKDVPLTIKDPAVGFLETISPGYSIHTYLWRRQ

Assay [12] is described as follows: AP1 Signaling Pathway (AID 357; active means well fitted curve in either direction with a large enough effect, not every such curve was filed as active;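 further: ME-180 reporter cells stimulated with EGF at its EC50 level; on the % scale 0 is the no-effect control and ±100 the full control effect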). Conditions: ME-180 AP-1-bla reporter, EGF-induced, beta-lactamase ratio, 5 h; at 7.69 µM (top of the series) unless noted. The essentials:
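Titration-series screen for positive or negative modulators of EC50 EGF-induced signaling in ME-180 cells carrying an AP-1-driven beta-lactamase reporter. After 5 hours at 37 degrees Celsius, CCF4 460nm/530nm emission ratio gave %Activity; AC50 values derived.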

Assay [13] is described as follows: NFAT Signaling Pathway (AID 444; active means well fitted curve in either direction with a large enough effect, not every such curve was filed as active;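 further: carbachol stimulus at about its EC50 of 1 µM final; on the % scale 0 is the no-effect control and ±100 the full control effect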). The settings on record: Jurkat NFAT-bla M1, carbachol, beta-lactamase ratio, 5 h; at 7.69 µM (top of the series) unless noted. The essentials: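 Jurkat cells with NFAT-driven β-lactamase reporter and co-expressed M1 receptor, stimulated with carbachol (final 1 uM, ~EC50), compound titration, 5 h at 37 °C. CCF4 loaded 1 h at RT; 460/530 nm ratio gave %activity and AC50.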

The nature of assay [14]: Stat Signaling Pathway (AID 446; active means well fitted curve in either direction with a large enough effect, not every such curve was filed as active;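 further: ME-180 cervical cancer cells given 40 pM IL-6 alongside compound; SIE-controlled beta-lactamase reporter measured as 460/530 nm FRET emission ratio; on the % scale 0 is the no-effect control and ±100 the full control effect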). The settings on record: ME-180 (cervical carcinoma) SIE beta-lactamase reporter, IL-6 stimulated, 5 h; at 7.69 µM (top of the series) unless noted. The essentials: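 Overnight-plated ME-180 cells bearing a STAT Inducible Element beta-lactamase reporter; 5 h co-exposure to compound and 40 pM IL-6; values normalized to 300 pM IL-6 and 125 nM JAK inhibitor controls.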

The target of assay [15] is Glucocorticoid receptor (Homo sapiens) (UniProt P04150). Kind of assay: GR-GFP Redistribution (AID 450;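 active means compounds whose dose series gives a full or clear partial fitted curve of increased nuclear translocation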; further: potency means the concentration at half of the fitted maximal effect). The settings on record: U2OS GR-GFP nuclear translocation, laser cytometry, 2 h.
Sequence of Glucocorticoid receptor (Homo sapiens) (P04150 whole entry, looked up): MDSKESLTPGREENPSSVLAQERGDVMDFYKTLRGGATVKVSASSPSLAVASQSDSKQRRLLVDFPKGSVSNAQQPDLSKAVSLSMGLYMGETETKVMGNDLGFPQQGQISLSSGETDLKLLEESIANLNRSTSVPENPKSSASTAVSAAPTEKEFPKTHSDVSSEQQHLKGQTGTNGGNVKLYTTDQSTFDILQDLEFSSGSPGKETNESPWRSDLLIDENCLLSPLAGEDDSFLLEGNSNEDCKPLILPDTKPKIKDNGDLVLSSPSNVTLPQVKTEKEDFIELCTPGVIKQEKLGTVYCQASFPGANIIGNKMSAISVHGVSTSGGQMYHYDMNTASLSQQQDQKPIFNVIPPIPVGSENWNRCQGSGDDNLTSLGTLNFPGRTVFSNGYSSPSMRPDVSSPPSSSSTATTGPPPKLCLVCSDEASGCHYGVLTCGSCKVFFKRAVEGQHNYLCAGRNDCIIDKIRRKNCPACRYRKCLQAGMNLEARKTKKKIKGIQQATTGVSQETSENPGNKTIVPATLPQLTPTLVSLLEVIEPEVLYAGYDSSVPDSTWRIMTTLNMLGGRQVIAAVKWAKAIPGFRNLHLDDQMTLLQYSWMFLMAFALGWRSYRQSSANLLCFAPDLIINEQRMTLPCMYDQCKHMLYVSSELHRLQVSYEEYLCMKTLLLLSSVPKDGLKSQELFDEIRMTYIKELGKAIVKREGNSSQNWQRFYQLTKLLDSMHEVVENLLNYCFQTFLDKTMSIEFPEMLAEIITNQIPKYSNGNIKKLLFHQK
The target is the same in assay [16]. Description: GR-EFC Redistribution (AID 451; calls by dose curve; further: potency means the concentration at half of the fitted maximal effect). The settings on record: CHO-K1 GR-EFC translocation, beta-gal luminescence, 2 h. The essentials:
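CHO-K1 cells expressing nuclear EA and GR-ED fragments of b-gal; compounds titrated up to 46 uM final, 2 h at 37 C. GR nuclear translocation read as complemented b-gal luminescence after 1 h RT detection.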

The target of assay [17] is Mitogen-activated protein kinase 10 (Mus musculus) (UniProt Q61831). Description: JNK3 AlphaScreen Assay (AID 530; active means well fitted curve in either direction with a large enough effect, not every such curve was filed as active;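 further: kinase came from lysate of stimulated human HepG2 cells; signal reports phosphorylation of biotinylated GST-cJun 1-79 at Ser73 with 10 µM ATP; on the % scale 0 is the no-effect control and ±100 the full control effect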). The essentials: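 HepG2 lysate (IL-1b/TNFa pre-activated) + biotin-GST-cJun 1-79 + anti-pSer73 cJun; cpd titration, 15 min RT; ATP 10 uM start; Tris pH 7.6, MgCl2, DTT, vanadate; beads in EDTA buffer; AlphaScreen.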
[18] abbreviates: measured here: cell count channel max response.
Setting [19] is: measured here: lipid channel max response.

Each structure is given as a SMILES string. “And” between values parts separate entries of the source, which are not always exact repeats. Equal values may be shown once. Results filed as inconclusive are left out. More than one record can exist for a structure, and the calls need not agree. The source made the active and inactive calls. Unless noted, the call rests on the fitted dose curve; in most records, active means well fitted curve in the direction sought with a large enough effect; inconclusive means small, poorly fitted or top-dose-only effect, or another doubt; inactive means no such curve, though single readings can be large; an effect the other way counts as inactive or inconclusive. Some results are limits rather than exact numbers.

Sequence of Ubiquitin carboxyl-terminal hydrolase 1 (Homo sapiens) (O94782 whole entry, looked up): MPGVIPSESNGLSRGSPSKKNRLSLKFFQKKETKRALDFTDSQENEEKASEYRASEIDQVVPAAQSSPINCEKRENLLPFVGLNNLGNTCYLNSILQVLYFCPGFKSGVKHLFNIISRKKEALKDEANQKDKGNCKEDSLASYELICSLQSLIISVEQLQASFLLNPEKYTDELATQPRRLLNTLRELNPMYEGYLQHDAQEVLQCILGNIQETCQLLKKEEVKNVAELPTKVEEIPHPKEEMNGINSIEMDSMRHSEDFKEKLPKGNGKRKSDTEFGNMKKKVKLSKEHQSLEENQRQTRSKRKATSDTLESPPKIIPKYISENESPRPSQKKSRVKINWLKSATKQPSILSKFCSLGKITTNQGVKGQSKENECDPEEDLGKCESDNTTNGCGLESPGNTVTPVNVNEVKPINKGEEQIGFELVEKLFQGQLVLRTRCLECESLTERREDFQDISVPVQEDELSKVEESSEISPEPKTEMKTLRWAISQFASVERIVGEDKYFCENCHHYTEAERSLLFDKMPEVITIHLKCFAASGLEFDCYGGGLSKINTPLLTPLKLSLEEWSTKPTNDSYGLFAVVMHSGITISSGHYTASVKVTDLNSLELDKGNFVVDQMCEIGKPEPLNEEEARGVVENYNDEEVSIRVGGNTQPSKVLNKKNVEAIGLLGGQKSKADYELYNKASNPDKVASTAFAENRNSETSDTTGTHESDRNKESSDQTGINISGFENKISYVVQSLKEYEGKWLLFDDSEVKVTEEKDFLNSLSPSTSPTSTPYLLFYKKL
Sequence of Rap guanine nucleotide exchange factor 3 (Homo sapiens) (O95398 whole entry, looked up): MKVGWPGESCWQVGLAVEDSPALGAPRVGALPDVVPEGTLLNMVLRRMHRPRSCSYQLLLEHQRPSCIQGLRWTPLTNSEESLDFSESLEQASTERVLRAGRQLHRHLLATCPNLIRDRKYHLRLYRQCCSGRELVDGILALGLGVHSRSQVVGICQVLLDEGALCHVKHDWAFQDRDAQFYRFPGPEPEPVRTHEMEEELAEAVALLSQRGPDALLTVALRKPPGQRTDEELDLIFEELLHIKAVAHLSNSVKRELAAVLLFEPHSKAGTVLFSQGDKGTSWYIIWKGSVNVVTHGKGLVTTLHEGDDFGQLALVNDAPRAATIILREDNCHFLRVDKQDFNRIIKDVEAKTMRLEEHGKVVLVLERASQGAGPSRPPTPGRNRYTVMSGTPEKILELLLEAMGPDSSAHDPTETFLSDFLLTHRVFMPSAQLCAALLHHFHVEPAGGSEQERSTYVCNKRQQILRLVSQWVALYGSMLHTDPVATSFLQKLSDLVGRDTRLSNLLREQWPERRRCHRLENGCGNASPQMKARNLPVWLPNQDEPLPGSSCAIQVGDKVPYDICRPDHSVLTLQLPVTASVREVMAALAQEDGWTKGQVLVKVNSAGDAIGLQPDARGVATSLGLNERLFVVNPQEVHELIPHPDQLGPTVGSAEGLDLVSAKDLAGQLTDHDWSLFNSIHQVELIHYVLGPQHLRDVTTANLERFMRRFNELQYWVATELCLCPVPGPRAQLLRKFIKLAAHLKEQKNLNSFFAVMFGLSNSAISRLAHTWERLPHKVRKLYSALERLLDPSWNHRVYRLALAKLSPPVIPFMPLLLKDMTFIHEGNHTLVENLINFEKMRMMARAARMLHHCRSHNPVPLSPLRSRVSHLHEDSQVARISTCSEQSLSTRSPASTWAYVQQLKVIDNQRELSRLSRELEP

For `O=C1CC[C@@]23/C=C/C(=O)NCCCCNCCCNC(=O)/C=C/c4ccc(c2c4)OC3C1` (some centres not stated), the Potency result in assay [1], in assay [2], in assay [5], in [6], in assay [7] and in assay [8] was “inactive” throughout. For the same molecule, the Potency result in [9] is “inactive”. Also, in assay [3], the molecule was classed as inactive. Moreover, the activity change, negative = inhibition in assay [4] was 2.57% (inactive). For the same molecule, the figures for the max response in [4] (setting [18]) and in [4] (setting [19]) were 7.49% and 1.79%, respectively.
As for `CCOC(=O)c1c(C)cc(OC)cc1O`, the Potency result in assay [1], in assay [2], in assay [5], in assay [6], in assay [7] and in assay [8] was “inactive” throughout. Further, in assay [3], the molecule was classed as inactive. For the same molecule, the activity change, negative = inhibition in [4] was -10.6% (inactive). Besides, the figures for the max response in assay [4] (setting [18]) and in assay [4] (setting [19]) were 3.28% and -5.56%, respectively.
`CC1(C)C(O)CC[C@]2(C)C1CC[C@@]1(C)C2C(=O)C=C2[C@@H]3C[C@@](C)(C(=O)O)CC[C@@]3(C)CCC21C` (some centres not stated): the Potency entry in [1], in assay [2], in assay [6], in assay [7] and in assay [8] was “inactive” each time. Also, the call in assay [3] was inactive. Further, the activity change, negative = inhibition in [4] is 9.4% (inactive). Moreover, the max response in assay [4] (setting [18]) was found to be 16.2%; in [4] (setting [19]) it was 28.1%. Further, the Potency in [9] is 4.94 µM (active).
With `O=c1c(-c2ccccc2)coc2cc(O)cc(O)c12`, the Potency in assay [10] is 20 µM (active); in assay [5], 56.2 µM (active); in assay [6], 44.4 µM (active). Besides, the Potency entry in [1], in assay [2], in [7], in assay [8] and in [9] was “inactive” in each case. Moreover, in [3], the call was inactive. Further, in [4], the activity change, negative = inhibition was 13.9% (inactive). For the same molecule, the max response in assay [4] (setting [18]) is -5.73%; in assay [4] (setting [19]), 7.42%.
`CC(=O)OC1CC[C@]2(C)C(CC(OC(C)=O)[C@@]3(C)C4=CC(=O)OC(c5ccoc5)[C@]4(C)CCC23)C1(C)C` (some centres not stated): the Potency entry is “inactive and 2.51 µM (active)” in assay [10]; 6.31 µM (active) and inactive in assay [1]. Further, the Potency entry in assay [2], in [6], in assay [7] and in assay [8] was “inactive” throughout. Besides, the molecule was called inactive in [3]. Besides, the activity change, negative = inhibition in assay [4] is -24.5% (inactive) and -12.6% (inactive) and 0.61% (inactive). Moreover, the max response in [4] (setting [18]) was 6.99% and 9.73% and 16%; in assay [4] (setting [19]), -14.8% and -4.52% and 18.3%.
In the case of `Cc1ccccc1-c1ccc2ncnc(N(C)Cc3ccco3)c2c1`, the Potency was > 11.4 µM (inactive) in assay [11], > 46 µM (inactive) in assay [15], > 46 µM (inactive) in assay [16] and 31.2 µM (active) in assay [9]. The activity change, negative = inhibition in assay [12] is -8.93% (inactive); in assay [13], -28.4% (inactive); in [4], 2.17% (inactive). Also, the activity, negative = inhibition in assay [14] is -13.4% (inactive). Besides, the Potency entry in assay [17], in assay [5], in [7] and in [8] was “inactive” in each case. Further, the max response came out at 20.6% in assay [4] (setting [18]) and 23.2% in assay [4] (setting [19]).
